Reference: PubChem BioAssay (Tox21)
Records with an inconclusive call do not appear. Entries that show only a call come without a potency. The source made the active and inactive calls. Calls come from the whole dose curve.

Molecular target: Muscarinic acetylcholine receptor M1 (Homo sapiens) (UniProt P11229)
Sequence (P11229 whole entry, looked up): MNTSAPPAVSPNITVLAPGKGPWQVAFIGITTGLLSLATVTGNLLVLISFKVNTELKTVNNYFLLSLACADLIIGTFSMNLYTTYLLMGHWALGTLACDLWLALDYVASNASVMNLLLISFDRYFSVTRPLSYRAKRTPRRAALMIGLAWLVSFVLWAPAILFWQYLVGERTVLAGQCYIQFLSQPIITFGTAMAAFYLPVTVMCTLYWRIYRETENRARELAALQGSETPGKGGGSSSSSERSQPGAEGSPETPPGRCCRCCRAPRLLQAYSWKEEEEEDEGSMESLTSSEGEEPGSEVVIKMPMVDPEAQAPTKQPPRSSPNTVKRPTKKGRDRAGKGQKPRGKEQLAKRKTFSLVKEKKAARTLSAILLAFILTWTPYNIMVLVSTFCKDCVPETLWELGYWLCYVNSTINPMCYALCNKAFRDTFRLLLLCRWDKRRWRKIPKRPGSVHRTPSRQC
Experiment: Cholinergic receptor muscarinic 1 (CHRM1) small molecule agonists, cell-based qHTS assay (AID 1963589); note: nearly all actives have a fitted effect of over 35% in size
Conditions: CHRM1-CHO cells, agonist mode, calcium flux fluorescence; series mostly up to 76.8 µM
In short: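 Cells were plated and incubated 18 h at 37 C/5% CO2, loaded with calcium dye for 1 h at 37 C, then treated with compounds in DMSO. Fluorescence was recorded kinetically at 1 sec intervals.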
With `OC[C@H]1O[C@@H]2O[C@H]3[C@H](O)[C@@H](O)[C@@H](O[C@H]4[C@H](O)[C@@H](O)[C@@H](O[C@H]5[C@H](O)[C@@H](O)[C@@H](O[C@H]6[C@H](O)[C@@H](O)[C@@H](O[C@H]7[C@H](O)[C@@H](O)[C@@H](O[C@H]8[C@H](O)[C@@H](O)[C@@H](O[C@H]9[C@H](O)[C@@H](O)[C@@H](O[C@H]1[C@H](O)[C@H]2O)O[C@@H]9CO)O[C@@H]8CO)O[C@@H]7CO)O[C@@H]6CO)O[C@@H]5CO)O[C@@H]4CO)O[C@@H]3CO` the Potency was “inactive”. In the case of `CCCCCCCCCCCCOC(C)=O`, the Potency is reported as “inactive”. With `S=C(S)NCCNC(=S)S` the Potency was “inactive”. With `C=Cc1ccc(C(C)(C)C)cc1` the Potency was “inactive”. In the case of `CCN[C@H]1C[C@H](C)S(=O)(=O)c2sc(S(N)(=O)=O)cc21`, the Potency is reported as “inactive”. With `O=c1c2ccccc2oc2ccccc12` the Potency was “inactive”. With `Nc1ncn([C@H]2C[C@H](O)[C@@H](CO)O2)c(=O)n1` the Potency was “inactive”. With `CC(=O)Nc1ccc(S(=O)(=O)Cl)cc1` the Potency was “inactive”. In the case of `CC(C)(C)C(=O)CCc1ccc(Cl)cc1`, the Potency is reported as “inactive”. With `CC(=O)NNC(C)=O` the Potency was “inactive”. For `O=[N+]([O-])c1ccc(Cl)cc1Cl`, the Potency was “inactive”. For `OCC1CC=CCC1` (stereo not given), the Potency was “inactive”. With `C=CCN(CC=C)CC=C` the Potency was “inactive”. For `O=C(Cl)c1c(Cl)cccc1Cl`, the Potency was “inactive”. In the case of `NCCCN(CCO)CCO`, the Potency is reported as “inactive”. For `CC1=C(C(=O)O)N2C(=O)[C@@H](NC(=O)[C@H](N)C3=CCC=CC3)[C@H]2SC1`, the Potency was “inactive”. In the case of `C#CC(O)C(CC)CCCC` (stereo not given), the Potency is reported as “inactive”. In the case of `C=C1CCC2CC1C2(C)C` (stereo not given), the Potency is reported as “inactive”. With `CC(C)CCOCc1ccccc1` the Potency was “inactive”. In the case of `CC1(C)C(=O)N(Cl)C(=O)N1Br`, the Potency is reported as “inactive”. For `CCOc1ccc(OCC)c(Cl)c1`, the Potency was “inactive”. In the case of `c1ccc(-c2nc[nH]c2-c2ccccc2)cc1`, the Potency is reported as “inactive”. In the case of `CCOc1ccc2nc(S(N)(=O)=O)sc2c1`, the Potency is reported as “inactive”. With `O=C1CC[C@@H](C(=O)O)N1` the Potency was “inactive”. In the case of `CCCCC(CC)C(=O)OCCOCCOCCOCCOC(=O)C(CC)CCCC` (stereo not given), the Potency is reported as “inactive”. In the case of `O=C(O)CNC(=O)CNC(=O)CNC(=O)CSC(=O)c1ccccc1`, the Potency is reported as “inactive”. With `CC(O)CC(C)O` (stereo not given) the Potency was “inactive”. With `Clc1sc(Cl)c(Cl)c1Cl` the Potency was “inactive”. With `C/C=C(\C)C(C)=O` the Potency was “inactive”. In the case of `CC1=NN(c2cccc(S(=O)(=O)O)c2)C(=O)C1`, the Potency is reported as “inactive”. With `C=CCOC(=O)c1ccc(C(=O)OCC=C)c(C(=O)OCC=C)c1` the Potency was “inactive”. In the case of `Cc1ccc(N)cc1S(=O)(=O)O`, the Potency is reported as “inactive”. In the case of `CC(C)(CO)[N+](=O)[O-]`, the Potency is reported as “inactive”. With `C[Si](C)(C)O[Si](O)(O)O` the Potency was “inactive”. With `CC(Cc1ccccc1)(NC(=O)CN)c1ccccc1` (stereo not given) the Potency was “inactive”. In the case of `N[C@@H](CCC(=O)O)C(=O)O`, the Potency is reported as “inactive”. With `C=C(C)C1CC=C(C)C(=O)C1` (stereo not given) the Potency was “inactive”. For `CC(CO)(CO)[N+](=O)[O-]`, the Potency was “inactive”. In the case of `NNC(=O)CP(=O)(c1ccccc1)c1ccccc1`, the Potency is reported as “inactive”. For `C=CCCC(=O)O`, the Potency was “inactive”.

System: not listed separately
Experiment: cAMP Responsive Elements (CRE) small molecule agonists, cell-based qHTS assay (AID 1963590)
Conditions: CRE-bla HEK293T, beta-lactamase FRET ratio, 3 h; series mostly up to 92.4 µM
In short: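 Cells carrying a CRE-driven beta-lactamase reporter (HEK 293T) are seeded, incubated overnight (18 h), and treated with test compounds for 3 h at 37 C; reporter activity is then detected with a FRET substrate after 2 h at room temperature.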
In the case of `OC[C@H]1O[C@@H]2O[C@H]3[C@H](O)[C@@H](O)[C@@H](O[C@H]4[C@H](O)[C@@H](O)[C@@H](O[C@H]5[C@H](O)[C@@H](O)[C@@H](O[C@H]6[C@H](O)[C@@H](O)[C@@H](O[C@H]7[C@H](O)[C@@H](O)[C@@H](O[C@H]8[C@H](O)[C@@H](O)[C@@H](O[C@H]9[C@H](O)[C@@H](O)[C@@H](O[C@H]1[C@H](O)[C@H]2O)O[C@@H]9CO)O[C@@H]8CO)O[C@@H]7CO)O[C@@H]6CO)O[C@@H]5CO)O[C@@H]4CO)O[C@@H]3CO`, the Potency is reported as “inactive”. In the case of `CCCCCCCCCCCCOC(C)=O`, the Potency is reported as “inactive”. For `S=C(S)NCCNC(=S)S`, the Potency was “inactive”. For `C=Cc1ccc(C(C)(C)C)cc1`, the Potency was “inactive”. With `CCN[C@H]1C[C@H](C)S(=O)(=O)c2sc(S(N)(=O)=O)cc21` the Potency was “inactive”. In the case of `O=c1c2ccccc2oc2ccccc12`, the Potency is reported as “inactive”. In the case of `Nc1ncn([C@H]2C[C@H](O)[C@@H](CO)O2)c(=O)n1`, the Potency is reported as “inactive”. For `CC(=O)Nc1ccc(S(=O)(=O)Cl)cc1`, the Potency was “inactive”. In the case of `CC(C)(C)C(=O)CCc1ccc(Cl)cc1`, the Potency is reported as “inactive”. For `CC(=O)NNC(C)=O`, the Potency was “inactive”. In the case of `O=[N+]([O-])c1ccc(Cl)cc1Cl`, the Potency is reported as “inactive”. In the case of `OCC1CC=CCC1` (stereo not given), the Potency is reported as “inactive”. With `C=CCN(CC=C)CC=C` the Potency was “inactive”. With `O=C(Cl)c1c(Cl)cccc1Cl` the Potency was “inactive”. In the case of `NCCCN(CCO)CCO`, the Potency is reported as “inactive”. In the case of `CC1=C(C(=O)O)N2C(=O)[C@@H](NC(=O)[C@H](N)C3=CCC=CC3)[C@H]2SC1`, the Potency is reported as “inactive”. In the case of `C#CC(O)C(CC)CCCC` (stereo not given), the Potency is reported as “inactive”. With `C=C1CCC2CC1C2(C)C` (stereo not given) the Potency was “inactive”. In the case of `CC(C)CCOCc1ccccc1`, the Potency is reported as “inactive”. With `CC1(C)C(=O)N(Cl)C(=O)N1Br` the Potency was “inactive”. With `CCOc1ccc(OCC)c(Cl)c1` the Potency was “inactive”. For `c1ccc(-c2nc[nH]c2-c2ccccc2)cc1`, the Potency was “inactive”. In the case of `CCOc1ccc2nc(S(N)(=O)=O)sc2c1`, the Potency is reported as “inactive”. For `O=C1CC[C@@H](C(=O)O)N1`, the Potency was “inactive”. In the case of `CCCCC(CC)C(=O)OCCOCCOCCOCCOC(=O)C(CC)CCCC` (stereo not given), the Potency is reported as “inactive”. With `O=C(O)CNC(=O)CNC(=O)CNC(=O)CSC(=O)c1ccccc1` the Potency was “inactive”. In the case of `CC(O)CC(C)O` (stereo not given), the Potency is reported as “inactive”. For `Clc1sc(Cl)c(Cl)c1Cl`, the Potency was “inactive”. With `C/C=C(\C)C(C)=O` the Potency was “inactive”. In the case of `CC1=NN(c2cccc(S(=O)(=O)O)c2)C(=O)C1`, the Potency is reported as “inactive”. In the case of `C=CCOC(=O)c1ccc(C(=O)OCC=C)c(C(=O)OCC=C)c1`, the Potency is reported as “inactive”. In the case of `Cc1ccc(N)cc1S(=O)(=O)O`, the Potency is reported as “inactive”. For `CC(C)(CO)[N+](=O)[O-]`, the Potency was “inactive”. In the case of `C[Si](C)(C)O[Si](O)(O)O`, the Potency is reported as “inactive”. In the case of `CC(Cc1ccccc1)(NC(=O)CN)c1ccccc1` (stereo not given), the Potency is reported as “inactive”. With `N[C@@H](CCC(=O)O)C(=O)O` the Potency was “inactive”. In the case of `C=C(C)C1CC=C(C)C(=O)C1` (stereo not given), the Potency is reported as “inactive”. With `CC(CO)(CO)[N+](=O)[O-]` the Potency was “inactive”. With `NNC(=O)CP(=O)(c1ccccc1)c1ccccc1` the Potency was “inactive”. In the case of `C=CCCC(=O)O`, the Potency is reported as “inactive”.
